This excerpt belongs to a sample that is enriched for hits.
FECH block: inhibitors of human ferrochelatase; AID 1671448; 20,000 compounds, 3.3% hits; P22830; purified FECH, Ni-mesoporphyrin absorbance 550 nm; calls only at 10 µM (by protocol);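 active means enzyme reaction rate more than 3 SD below the solvent-only control wells on the same plate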;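 further: lower slope than DMSO wells means FECH inhibition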
Target sequence (P22830 whole entry, looked up): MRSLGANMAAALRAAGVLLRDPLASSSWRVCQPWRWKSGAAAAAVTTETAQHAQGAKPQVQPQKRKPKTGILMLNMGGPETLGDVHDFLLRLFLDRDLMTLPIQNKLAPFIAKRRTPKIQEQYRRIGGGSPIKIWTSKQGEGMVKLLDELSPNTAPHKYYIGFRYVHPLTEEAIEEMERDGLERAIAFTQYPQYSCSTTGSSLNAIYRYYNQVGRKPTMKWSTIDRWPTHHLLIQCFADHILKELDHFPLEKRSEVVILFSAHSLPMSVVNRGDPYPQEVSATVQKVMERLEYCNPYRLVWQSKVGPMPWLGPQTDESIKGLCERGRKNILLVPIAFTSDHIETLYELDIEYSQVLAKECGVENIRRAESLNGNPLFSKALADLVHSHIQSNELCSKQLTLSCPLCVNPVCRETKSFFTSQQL
Starred values were filed as active, the others as inactive; i = inactive; + = active, no number.

SMILES | FECH block
CC(C)Cn1c(CNS(=O)(=O)c2ccc(C3CCCCC3)cc2)nc2cccnc21 | i
COc1ccc(-c2nc(CN3[C@@H]4CC[C@H]3CC(O)C4)c(C)o2)cc1OC (stereo partly drawn) | i
Cc1cc(N2CCCC2)nc(Nc2ccc(NC(=O)c3cccs3)cc2)n1 | i
COC(=O)[C@@H]1C[C@@H](O)CN1Cc1cc(=O)oc2cc(C)c(C)cc12 | i
CCOC(=O)c1cc2ccsc2n1CC(=O)Nc1ccccc1C | i
Cc1cc(=O)[nH]c(NCCNCC(=O)NC2CCCCCCC2)n1 | i
O=C(CN1CCCN(Cc2ccccc2)S1(=O)=O)Nc1cccc(Cl)c1 | i
CS(=O)(=O)Cc1ccc(N2CCC(N3CCCC3=O)CC2)nc1 | i
COc1ccccc1CNc1nc2nc(CNc3ccccc3)cc(=O)n2[nH]1 | i
CCCc1c(C)nc2ncnn2c1Sc1ccccc1NC(=O)c1ccc(C)cc1 | i
O=C1CN(CCCNc2ncc(F)c(N3CCOCC3)n2)CCN1 | i
CCOc1ccc(N(Cc2nc3nc(C)cc(C)n3n2)C(=O)c2ccc(C)cc2)cc1 | +
CCc1ccc(NS(=O)(=O)c2ccc(N)c(S(N)(=O)=O)c2)cc1 | +
Cc1ncc(-c2c(-c3ccccc3)ncn2CCN2CCCOC2=O)[nH]1 | +
O=C(NCCc1csc(-c2cccnc2)n1)C1CNCCO1 (stereo not drawn) | i
Fc1ccc(CCC2CCCN(CCCn3cnnn3)C2)c(F)c1 (stereo not drawn) | +
CC(=O)Nc1nc2n(n1)C(c1c(F)cccc1Cl)C=C(c1ccccc1)N2 (stereo not drawn) | +
CCCc1c(C)nc2ncnn2c1Sc1ccccc1NC(=O)c1ccc(C(C)(C)C)cc1 | +
O=c1cc(CN2CCN(CCO)CC2)nc2nc(NCc3ccc(Cl)cc3)[nH]n12 | i
CC(C)(C)c1ccc(-c2nc3nc(CNc4ccc(F)cc4)cc(=O)n3[nH]2)cc1 | +
CCc1c(C)nc2ncnn2c1Sc1ccc(NC(=O)c2ccccc2Cl)cc1 | i
Cc1nc(CCC(=O)N2Cc3cnc(-c4ccccc4)nc3C2)n[nH]1 | i
Nc1ccc(S(=O)(=O)N2CCN(c3ccc(F)cc3)CC2)cc1S(N)(=O)=O | +
O=C1CC(=O)Nc2cc(S(=O)(=O)N3CCCCC3)ccc2N1 | i
CN(C)CCCn1c(=O)n(Cc2c(F)cccc2F)c2ccc(C(=O)O)cc21 | i
SMILES | FECH block
Cc1cnccc1CN(C)C(=O)[C@H](N)CC(C)C | i
Cc1cccc(-c2ccc(C(=O)O)c(N3Cc4cnn(CCO)c4C3)n2)c1 | i
COc1cccc(NC(=O)C2CCN(c3ccc(-c4cccc(C)c4)nn3)CC2)c1 | i
CCCC(CCC)C(=O)NC1CC(=O)N(C2Cc3ccccc3C2)C1 (stereo not drawn) | i
Cc1nccn1CCCC(=O)N1Cc2cnc(CC(C)C)nc2C1 | i
Cc1ccccc1Cn1cc(C(=O)Nc2cccc(F)c2)ccc1=O | i
Cc1cccc(Cn2c(CNS(=O)(=O)c3ccccc3)nc3cccnc32)c1 | +
COc1cccc(OCC(=O)Nc2cc(C)nn2-c2ncnc3c2cnn3-c2ccccc2)c1 | i
NS(=O)(=O)c1ccc(CN2Cc3ncccc3C2=O)cc1 | i
Cc1n[nH]c(=O)n1-c1ccc2ccccc2c1 | i
O=S(=O)(NCCn1c(-c2ccccc2)nc2cccnc21)c1cccs1 | i
O=C(NCc1nc2c(s1)CCCC2)c1cn[nH]n1 | i
OCC1CCCN(CCNC2CCC3(CCNCC3)CC2)C1 (stereo not drawn) | i
O=c1cc(CN2CCc3ccccc3C2)nc2nc(NCc3ccc(Cl)cc3)[nH]n12 | +
Fc1ccc(Nc2nc(NCC3CCCO3)nc3c2cnn3-c2ccccc2)cc1 (stereo not drawn) | i
CC(Cn1cncn1)NC(=O)c1coc(COc2ccc(F)cc2)n1 (stereo not drawn) | i
CCOc1ccccc1C(=O)Nc1cc(N2CCCS2(=O)=O)ccc1OC | i
CCN1C(SCc2ccc(N3CCCC3=O)cc2)=NS(=O)(=O)c2ccccc21 | +
COCCNS(=O)(=O)c1ccc2c(c1)CCN2C(=O)CCC(=O)N1CCCCCC1 | i
Cc1ccc(NS(=O)(=O)c2ccc(N)c(S(N)(=O)=O)c2)cc1Cl | i
COc1ccc(NC(=O)CN2CCCN(Cc3ccccc3Cl)S2(=O)=O)cc1Cl | +
c1ccc(-c2ncn(CCc3cccs3)c2C2CCOC2)cc1 (stereo not drawn) | i
Cn1nnnc1SCCNC(=O)c1cnn2ccn(C)c12 | i
Cc1ccc(C(=O)Nc2nc3n(n2)C(c2ccccc2Cl)C=C(c2ccc(C)cc2)N3)cc1 (stereo not drawn) | i
O=C1CCCc2cc(S(=O)(=O)N3CCCC3C(=O)N3CCN(c4ccccc4)CC3)ccc2N1 (stereo not drawn) | i
CSc1cccc(NC(=O)N2CCCCC2CCn2ccnc2C)c1 (stereo not drawn) | i
Cc1cccc(Cn2c(CNS(=O)(=O)c3ccc(CC(C)C)cc3)nc3cccnc32)c1 | i
CCOC(=O)CN1CCCC1c1ccccn1 (stereo not drawn) | i
CCc1ccc2occ(CC(=O)N3CCCC(N4CCCC4=O)C3)c2c1 (stereo not drawn) | i
Cc1ccccc1Oc1ncccc1CNC(=O)C1COc2ccccc2O1 (stereo not drawn) | i

Compound activity from PubChem BioAssay.
